According to PubChem BioAssay (Tox21):
Where “and” joins values, the source holds several entries; their conditions need not be identical. Identical values can stand only once. Records with an inconclusive call do not appear. Calls of active or inactive are those of the source. Unless noted, the call rests on the fitted dose curve; in most records, active means well fitted curve in the direction sought with a large enough effect in the repeat runs; inconclusive means weak or mixed curves; inactive means no such curve, though single readings can be large; an effect the other way counts as inactive or inconclusive.

Columns and labels:
[1] = qHTS assay to identify small molecule antagonists of the estrogen related receptor (ERR) signaling pathway from Tox21 library - cell viability counter screen (AID 1224834); further: nearly all actives have a fitted effect of over 30% in size
Procedure, shortened: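 In this quantitative HTS format, ERR cells receive compounds in DMSO and are incubated for 17.5 h at 37 C. Live-cell protease activity is then detected with CellTiter-Fluor.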

[2] = molecular target: Luciferin 4-monooxygenase (Photinus pyralis) (UniProt P08659); test: qHTS assay to identify small molecule inhibitors of firefly luciferase (AID 1224835); further: nearly all actives have a fitted effect of over 25% in size
Sequence of Luciferin 4-monooxygenase (Photinus pyralis) (P08659 whole entry, looked up): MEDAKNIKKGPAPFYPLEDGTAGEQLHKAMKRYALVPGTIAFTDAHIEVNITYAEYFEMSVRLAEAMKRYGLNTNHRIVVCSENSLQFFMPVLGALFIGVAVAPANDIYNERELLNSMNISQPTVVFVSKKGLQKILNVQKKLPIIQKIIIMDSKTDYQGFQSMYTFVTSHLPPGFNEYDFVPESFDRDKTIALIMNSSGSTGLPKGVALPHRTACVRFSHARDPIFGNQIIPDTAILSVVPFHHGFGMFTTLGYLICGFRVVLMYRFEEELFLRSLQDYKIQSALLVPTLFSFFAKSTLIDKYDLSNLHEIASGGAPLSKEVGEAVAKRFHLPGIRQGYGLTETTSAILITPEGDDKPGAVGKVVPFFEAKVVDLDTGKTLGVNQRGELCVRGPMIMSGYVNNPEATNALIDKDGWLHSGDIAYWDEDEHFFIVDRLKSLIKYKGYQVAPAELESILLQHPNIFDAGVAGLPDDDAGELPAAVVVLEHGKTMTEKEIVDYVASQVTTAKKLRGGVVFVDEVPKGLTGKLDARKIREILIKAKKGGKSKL
Procedure, shortened: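 Quantitative HTS format; KM concentrations of both substrates. Purified P. pyralis FLuc activity quantified from luminescence images.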

[3] = qHTS assay to identify small molecule agonists of the constitutive androstane receptor (CAR) signaling pathway - cell viability counter screen (AID 1224836); further: nearly all actives have a fitted effect of over 45% in size
Procedure, shortened: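 HepG2 cells stably carrying hCAR and a CYP2B6-2.2kb reporter were plated 4 h, then given compounds at 15 concentrations plus PK11195 (final 0.75 uM). After 23 h at 37 C, viability was read by CellTiter-Fluor fluorescence.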

[4] = qHTS assay to identify small molecule antagonists of the constitutive androstane receptor (CAR) signaling pathway - cell viability counter screen (AID 1224837); further: nearly all actives have a fitted effect of over 45% in size
Procedure, shortened: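 In quantitative HTS format, compounds at 15 concentrations were applied to HepG2 cells double-transfected with hCAR and CYP2B6-2.2kb under 50 nM CITCO stimulation; live-cell protease activity was read after 23 hr via CellTiter-Fluor.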

[5] = molecular target: Nuclear receptor subfamily 1 group I member 3 (Homo sapiens) (UniProt Q14994); test: qHTS assay to identify small molecule antagonists of the constitutive androstane receptor (CAR) signaling pathway (AID 1224838); further: nearly all actives have a fitted effect of over 40% in size
Sequence of Nuclear receptor subfamily 1 group I member 3 (Homo sapiens) (Q14994 whole entry, looked up): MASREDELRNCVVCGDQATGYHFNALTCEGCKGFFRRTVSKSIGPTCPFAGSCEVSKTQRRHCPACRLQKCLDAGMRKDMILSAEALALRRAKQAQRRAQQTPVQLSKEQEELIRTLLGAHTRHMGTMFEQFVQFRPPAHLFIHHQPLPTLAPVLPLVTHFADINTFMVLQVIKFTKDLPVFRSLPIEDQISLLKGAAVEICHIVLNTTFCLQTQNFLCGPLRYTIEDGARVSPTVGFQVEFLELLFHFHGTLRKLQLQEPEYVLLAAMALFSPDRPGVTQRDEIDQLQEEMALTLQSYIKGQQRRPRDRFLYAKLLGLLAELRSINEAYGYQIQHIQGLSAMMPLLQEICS
Procedure, shortened: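 CITCO-stimulated (50 nM final) HepG2 cells stably transfected with hCAR and CYP2B6-2.2kb luciferase were exposed to compounds at 15 concentrations for 24 h at 37 C/5% CO2. A luciferase reagent was added and luminescence recorded after 30 min.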

[6] = molecular target: Nuclear receptor subfamily 1 group I member 3 (Homo sapiens) (UniProt Q14994); test: qHTS assay to identify small molecule agonists of the constitutive androstane receptor (CAR) signaling pathway (AID 1224839);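 further: HepG2 cells stably carrying human CAR and a CYP2B6 luciferase reporter; nearly all actives have a fitted effect of over 15% in size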
Procedure, shortened: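 HepG2 cells stably expressing hCAR and a CYP2B6-2.2kb luciferase reporter were treated with compounds at 15 concentrations plus 0.75 uM PK11195 (final) for 24 h at 37 C; luminescence was read after ONE-Glo addition.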

[7] = qHTS assay to identify small molecule antagonists of the estrogen related receptor signaling pathway with the pleiotropic PPARgamma coactivator (PGC) from Tox21 10K library - cell viability counter screen (AID 1224840; active means well fitted cell-killing curve with a large enough effect in the repeat runs, not every such curve was filed as active; further: nearly all actives have a fitted effect of over 40% in size)
Procedure, shortened: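 Viability counter screen, PGC/ERR cells: 17.5 h compound exposure at 37 C, CellTiter-Fluor fluorescence endpoint.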

[8] = qHTS assay to identify small molecule antagonists of the estrogen related receptor signaling pathway with the pleiotropic PPARgamma coactivator (PGC) from Tox21 10K library (AID 1224841; call rule not given here; further: actives are mostly falling curves and most rising ones were filed inactive; nearly all actives have a fitted effect of over 50% in size)
Procedure, shortened: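 In the PGC/ERR line, DMSO solutions of test chemicals are pin-delivered to 2,000 cells/well six hours after dispensing. Following eighteen hours' incubation, One-Glo reagent is added and luminescence recorded.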

[9] = qHTS assay to identify small molecule agonists of the estrogen related receptor signaling pathway with the pleiotropic PPARgamma coactivator (PGC) from Tox21 10K library (AID 1224842); further: nearly all actives have a fitted effect of over 15% in size
Procedure, shortened: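 PGC/ERR reporter cells (NTP line) were seeded 2,000 per well, rested 6 h at 37 C/5% CO2, then pin-dosed with compounds in DMSO for 18 h at 37 C; luciferase read by One-Glo luminescence after 30 min at room temperature.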

[10] = molecular target: Thyrotropin receptor (Homo sapiens) (UniProt P16473); test: qHTS assay to identify small molecule agonists of the thyroid stimulating hormone receptor (TSHR) signaling pathway (AID 1224843; calls by dose curve; further: nearly all actives have a fitted effect of over 45% in size)
Sequence of Thyrotropin receptor (Homo sapiens) (P16473 whole entry, looked up): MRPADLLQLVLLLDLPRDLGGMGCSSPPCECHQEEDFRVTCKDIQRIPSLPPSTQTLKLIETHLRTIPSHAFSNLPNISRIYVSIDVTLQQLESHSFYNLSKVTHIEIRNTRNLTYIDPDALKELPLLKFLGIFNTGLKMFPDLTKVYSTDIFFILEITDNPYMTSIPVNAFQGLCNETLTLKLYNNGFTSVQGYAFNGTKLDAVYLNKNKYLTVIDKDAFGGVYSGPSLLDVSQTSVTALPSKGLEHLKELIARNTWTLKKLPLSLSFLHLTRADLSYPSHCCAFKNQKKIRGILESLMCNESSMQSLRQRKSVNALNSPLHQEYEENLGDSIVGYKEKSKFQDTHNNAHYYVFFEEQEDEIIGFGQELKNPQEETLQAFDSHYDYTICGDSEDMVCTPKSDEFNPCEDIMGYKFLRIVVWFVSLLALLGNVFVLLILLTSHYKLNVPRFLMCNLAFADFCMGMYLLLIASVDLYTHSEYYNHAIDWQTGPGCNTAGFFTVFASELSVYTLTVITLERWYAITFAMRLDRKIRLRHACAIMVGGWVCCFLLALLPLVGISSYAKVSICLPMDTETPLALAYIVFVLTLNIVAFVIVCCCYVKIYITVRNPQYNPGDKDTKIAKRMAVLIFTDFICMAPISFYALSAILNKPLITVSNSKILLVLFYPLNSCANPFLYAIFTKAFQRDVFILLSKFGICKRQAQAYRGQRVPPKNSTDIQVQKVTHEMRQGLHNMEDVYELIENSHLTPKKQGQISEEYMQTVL
Procedure, shortened: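 Compounds are titrated over 15 concentrations, in triplicate, onto TSHR-HEK293 cells seeded at 800/well. Plates sit 30 min at room temperature before cAMP-d2 and anti-cAMP cryptate are added; signal is read after a further hour.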

[11] = qHTS assay to identify small molecule agonists of the hypoxia (HIF-1) signaling pathway - cell viability counter screen (AID 1224844; calls by dose curve; further: nearly all actives have a fitted effect of over 50% in size)
Procedure, shortened: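 Same wells as the HIF-1 reporter screen; ME-180 cells carrying HRE-bla, 17 hr treatment at 37C; CellTiter-Glo luminescence read after 30 min at room temperature.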

[12] = qHTS assay to identify small molecule agonists of H2AX (AID 1224845; active means well fitted activation curve with a large enough effect in the signal ratio in the repeat runs, not every such curve was filed as active; the % refers to the signal ratio)
Procedure, shortened: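 Wild-type CHO-K1 cells plated overnight, then exposed 3 hr at 37C to compounds at 15 concentrations (0.76% DMSO). Lysed, then HTRF anti-pH2AX(S139)-cryptate/anti-H2AX-d2 detection after 24 hr at room temperature; emissions 665 and 620 nm.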

[13] = qHTS assay to identify small molecule agonists of the hypoxia (HIF-1) signaling pathway (AID 1224846; active means well fitted activation curve with a large enough effect in the signal ratio in the repeat runs, not every such curve was filed as active; the % refers to the signal ratio)
Procedure, shortened: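 In ME-180 cells bearing an HRE-bla construct, 17 h treatment with DMSO-dissolved compounds at 37C was followed by CCF4-AM loading to quantify reporter induction.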

[14] = qHTS assay to identify small molecule agonists of H2AX - cell viability counter screen (AID 1224847; calls by dose curve; further: top concentration of the series differs between compounds; nearly all actives have a fitted effect of over 30% in size)
Procedure, shortened: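 Wild-type CHO-K1 cells (10% FBS medium) were plated overnight at 37C, exposed to compounds at 15 concentrations for 3 hr at 37C (0.76% DMSO final), and viability was read as CellTiter-Glo luminescence after 30 min at room temperature.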

[15] = qHTS assay to identify small molecule antagonists of the estrogen related receptor (ERR) signaling pathway from Tox21 library (AID 1224848); further: nearly all actives have a fitted effect of over 50% in size
Procedure, shortened: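 First, 2,000 ERR cells per well were plated and held 6 h at 37 C/5% CO2. Next, compounds in DMSO were pinned in and left 18 h at 37 C. Finally, ONE-Glo was added and luminescence read after 30 min at room temperature.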

[16] = qHTS RealTime-Glo MT Cell Viability Assay in HepG2 cells - 24 hour (AID 1224867); further: nearly all actives have a fitted effect of over 50% in size
Procedure, shortened: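 Compound treatment began 5 h after plating HepG2 cells (600/well) with NanoLuc luciferase and prosubstrate. Plates stayed at 37 C for 40 h; luminescence was captured at six time points, 0 h through 40 h.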

[17] = qHTS RealTime-Glo MT Cell Viability Assay in HEK293 cells - 32 hour (AID 1224868)
Procedure, shortened: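 Quantitative high-throughput screen of the Tox21 10K library in HEK293: cells and RealTime-Glo reagents plated together, compound added at 5 h, luminescence monitored through 40 h at 37 C.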

[18] = A CellTox Green Cytotoxicity Assay to monitor cytotoxicity in HEK293 cells - 0 hour (AID 1224869); further: nearly all actives have a fitted effect of over 50% in size
Procedure, shortened: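 Homogeneous no-lysis format: HEK293 cell suspension mixed with CellTox Green reagent, seeded, incubated 5 h at 37 C/5% CO2, then dosed by pintool with compound in DMSO.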

[19] = qHTS assay to identify small molecule agonists of the estrogen related receptor (ERR) signaling pathway from Tox21 library (AID 1224849; calls by dose curve; further: nearly all actives have a fitted effect of over 15% in size); settings: ERR reporter cell line, ONE-Glo luciferase, 18 h; at 92.4 µM (top of the series)
Procedure, shortened: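 Reporter cells (ERR, NTP source) treated with Tox21 10K compounds 18 h, 37 C. Readout: ONE-Glo luminescence, 30 min RT.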
On the % scale 0 is the no-effect control and ±100 the full control effect.

C=C(C)OC(C)=O
inactive: Potency [1] | Potency [2] | Potency [3] | Potency [4] | Potency [5] | Potency [6] | Potency [7] | Potency [8] | Potency [9] | Potency [10] | Potency [11] | Potency [12] | outcome [13] | Potency [14] | Potency [15] | outcome [16] | Potency [17] | Potency [18]

C=C(C)C(N)=O
inactive: Potency [1] | Potency [2] | Potency [3] | Potency [4] | Potency [5] | Potency [6] | Potency [7] | Potency [8] | Potency [9] | Potency [10] | Potency [12] | outcome [13] | Potency [14] | Potency [15] | outcome [16] | Potency [17] | Potency [18]

C=CCOC(=O)CC(C)C
inactive: Potency [1] | Potency [2] | Potency [3] | Potency [4] | Potency [5] | Potency [6] | Potency [7] | Potency [8] | Potency [9] | Potency [10] | Potency [11] | Potency [12] | outcome [13] | Potency [14] | Potency [15] | outcome [16] | Potency [17] | Potency [18]

O=C1CCCCCN1
inactive: Potency [1] | Potency [2] | Potency [3] | Potency [4] | Potency [5] | Potency [6] | Potency [7] | Potency [8] | Potency [9] | Potency [10] | Potency [12] | outcome [13] | Potency [14] | Potency [15] | outcome [16] | Potency [17] | Potency [18]

C/C=C/c1ccc(O)c(OC)c1
inactive: Potency [1] | Potency [2] | Potency [3] | Potency [4] | Potency [5] | Potency [6] | Potency [7] | Potency [10] | Potency [11] | Potency [12] | outcome [13] | Potency [14] | outcome [16] | Potency [17] | Potency [18]

Cc1cccc(C)c1O
inactive: Potency [1] | Potency [2] | Potency [3] | Potency [4] | Potency [5] | Potency [6] | Potency [7] | Potency [8] | Potency [9] | Potency [12] | outcome [13] | Potency [14] | Potency [15] | outcome [16] | Potency [17] | Potency [18]

COCC(C)N (stereo not drawn)
inactive: Potency [1] | Potency [2] | Potency [3] | Potency [4] | Potency [5] | Potency [6] | Potency [7] | Potency [10] | Potency [11] | Potency [12] | outcome [13] | Potency [14] | outcome [16] | Potency [17] | Potency [18]

CCCCOCCOCCOC(C)=O
inactive: Potency [1] | Potency [2] | Potency [3] | Potency [4] | Potency [5] | Potency [6] | Potency [7] | Potency [8] | Potency [9] | Potency [12] | outcome [13] | Potency [14] | Potency [15] | activity change, positive = activation [19] 0.387% and 1.02% | outcome [16] | Potency [17] | Potency [18]
